USP2a inh: qHTS Assay for Inhibitors of Ubiquitin-specific Protease USP2a Using CHOP2 as the Reporter. Potency, µM (doses to about 38.3 µM), for the others: at the top dose activity change, negative = inhibition, most hits filed as inhibitors. USP2 core, Ub-CHOP2 coupled fluorogenic reporter, 485/531. 330,000 compounds, 0.01% hits. Ubiquitin carboxyl-terminal hydrolase 2 (Homo sapiens), O75604;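 note: potency is the fitted concentration of half-maximal effect; plate controls were DMSO wells for no effect and full inhibition by NEM control for full effect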
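USP2 core (10nM final) preincubated 30min RT with compound in 20mM Tris-HCl pH 8.0, 2mM CaCl2, 2mM beta-mercaptoethanol, 0.05% CHAPS; 25nM Ub-CHOP2 plus 25nM reporter substrate added, fluorescence (Ex485/Em531) read after 60min.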
a7 integrin act: qHTS for Activators of Integrin-Mediated Alleviation for Muscular Dystrophy | alpha7betagal myoblasts, beta-gal FDG fluorescence, 48 h | Potency, µM (top dose mostly 38.3 µM), without a hit: top-dose activation, usual class: activators | 350,000 compounds, 0.064% hits;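 note: potency is the fitted concentration of half-maximal effect; 100% = response of the positive control SU9516; nearly all actives have a fitted effect of over 60% in size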
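alpha7betagal+/- myoblasts (passage 13, 250/well) treated 48 h at 37C with compounds at 1:260 dilution of DMSO stock. Lysed, then beta-galactosidase activity read as FDG fluorescence (ex 480/em 540) after 30 min, with pre-read for autofluorescence.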
PKM2 activator: qHTS Assay for Activators of Human Muscle isoform 2 Pyruvate Kinase; Pyruvate kinase PKM (Homo sapiens), P14618; AID 1631, 2009; 260,000 compounds, 0.34% hits; purified PKM2, Kinase-Glo ATP luminescence, activation; response scale: 0% is enzyme alone, no compound; Potency, µM (series often up to 57.5 µM), without a hit: at the highest dose activation, hits mostly activators; note: potency is the fitted concentration of half-maximal effect; % is set by controls: 0 for no effect and ±100 for the full control effect; nearly all actives have a fitted effect of over 55% in size
Target sequence (P14618 whole entry, looked up, canonical isoform): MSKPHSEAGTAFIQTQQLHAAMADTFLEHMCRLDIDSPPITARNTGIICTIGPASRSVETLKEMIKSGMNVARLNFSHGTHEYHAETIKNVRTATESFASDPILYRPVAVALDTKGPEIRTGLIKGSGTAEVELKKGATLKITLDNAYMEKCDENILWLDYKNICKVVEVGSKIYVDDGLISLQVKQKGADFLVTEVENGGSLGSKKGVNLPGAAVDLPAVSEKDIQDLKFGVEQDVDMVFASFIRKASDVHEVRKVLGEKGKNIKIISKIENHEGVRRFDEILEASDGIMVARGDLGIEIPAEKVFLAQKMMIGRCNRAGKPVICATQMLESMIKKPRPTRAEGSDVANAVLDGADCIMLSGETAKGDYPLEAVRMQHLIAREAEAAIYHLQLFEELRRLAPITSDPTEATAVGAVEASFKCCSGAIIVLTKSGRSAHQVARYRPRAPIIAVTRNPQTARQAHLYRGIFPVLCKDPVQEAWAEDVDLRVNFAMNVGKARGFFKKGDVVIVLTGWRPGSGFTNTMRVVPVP
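Kinase-Glo luminescence reports ATP generated from ADP (0.1 mM) and PEP (0.5 mM) by purified hPK-M2 after 1 h at room temperature, pH 7.2 imidazole buffer; intermediate enzyme activity allows detecting inhibitors and activators.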
ClpP mod: qHTS Assay for Activators of ClpP; 340,000 compounds, 1.9% hits; purified B. subtilis ClpP, FRET peptide cleavage, 20 min; ATP-dependent Clp protease proteolytic subunit (Bacillus subtilis (strain 168)), P80244; Potency, µM (top dose mostly 57.5 µM), for the others: top-dose activity change, negative = active; AID 651965, 2013; active = well fitted falling curve with a large enough effect; inconclusive = small, poorly fitted or top-dose-only effect; inactive = no such curve, though single readings can be large or run the other way; note: potency is the fitted concentration of half-maximal effect; the source files actives as falling curves though it sought activators and does not explain the sign; nearly all actives have a fitted effect of over 65% in size
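FRET quenching reversal measured ClpP activation: 10 microg/mL B. subtilis ClpP at pH 8 with the FRET-FV decapeptide, read at 430 nm after 320 nm excitation. The 20-min minus 0-min signal was scaled between DMSO/no-enzyme wells and ADEP (5.8 microM final).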
IL-2 act: qHTS of IL-2 Activators; IL-2 activation reporter assay, cell-based qHTS; stimulated with anti-CD3/CD4/CD28 beads; in transgenic mouse T cells; activation, % (series mostly up to about 46 µM); 360,000 compounds, 0.065% hits; AID 652025, 2013; in the data active = activation above about 50%; inconclusive = mostly about 30% to 49%; note: 0% is about no effect
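First, unstimulated transgenic mouse T cells were exposed to compound for 60 min. Next, anti-CD3/anti-CD4-coated beads with anti-CD28 were added. Finally, after 18 h at 37 degrees C, EGFP and DsRed were imaged.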
Pin1 inh: qHTS Assay to Find Inhibitors of Pin1 | Peptidyl-prolyl cis-trans isomerase NIMA-interacting 1 (Homo sapiens), Q13526 | Pin1 FP peptide displacement, HiFluor488, 10 min | Potency, µM (series often up to 115 µM), inactives show top-dose activity, negative = inhibition, actives largely listed as inhibitors | 390,000 compounds, 0.009% hits | AID 504891, 2011; active = well fitted inhibition curve with a large enough effect in the polarisation, with a control signal flat, not every such curve was filed as active; inconclusive = small, poorly fitted or top-dose-only effect, or effect the other way, or a change in a side signal; inactive = no such curve, though single readings can be large or run the other way; the % refers to the polarisation; note: potency is the fitted concentration of half-maximal effect; % is set by controls: 0 for no effect and ±100 for the full control effect
Target sequence (Q13526 whole entry, looked up): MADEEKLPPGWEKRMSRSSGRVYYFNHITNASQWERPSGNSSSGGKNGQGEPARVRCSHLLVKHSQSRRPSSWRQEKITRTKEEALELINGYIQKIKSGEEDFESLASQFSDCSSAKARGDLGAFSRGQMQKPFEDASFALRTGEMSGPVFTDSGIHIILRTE
ClpP validation: qHTS Assay for Activators of ClpP: Hit Validation of Inhibitors | shares compounds with ClpP mod | purified B. subtilis ClpP, FRET-FV substrate cleavage, 20 min | Potency, µM (series often up to 57.5 µM), inactives show at the highest dose activity change, negative = inhibition, hits mostly inhibitors | 470 compounds, 40% hits | AID 743245, 2014; note: potency is the fitted concentration of half-maximal effect; % is set by controls: 0 for no effect and ±100 for the full control effect; nearly all actives have a fitted effect of over 70% in size
Starred values were filed as active, the others as inactive; [ ] = another dose, or the depositor's remark. In the library only some 1.9% were active in any assay of this set; here they are far more common. Unless noted, calls come from the whole dose curve; as a rule, active = well fitted curve in the direction sought with a large enough effect; inconclusive = small, poorly fitted or top-dose-only effect, or another doubt; inactive = no such curve, though single readings can be large; an effect the other way counts as inactive or inconclusive.

Results for COc1ccc(S(=O)(=O)N2CCN(S(=O)(=O)c3ccc4c(c3)OCCO4)CC2)cc1C ?
USP2a inh: -1.0%; a7 integrin act: 31.8%; PKM2 activator: 3.55µM*; ClpP mod: 3.98µM*; IL-2 act: 1.7; Pin1 inh: 17.4%; ClpP validation: -0.3%

Results for CC(C)(C)OC(=O)NS(=O)(=O)NOCc1ccccc1 ?
ClpP mod: 1.7%

What do the screens show for `c1ccc2c(c1)NC1(CCCCC1)n1c-2nc2ccccc21`?
USP2a inh: 2.0%; a7 integrin act: 14.6%[7.66 µM]; PKM2 activator: inconclusive; ClpP mod: 2.51µM*; IL-2 act: 0.6; Pin1 inh: 2.4%; ClpP validation: 13.7µM*

How did CN1CCc2c(sc3nc(SCC(N)=O)n(-c4ccc(Cl)cc4)c(=O)c23)C1 do in these assays?
USP2a inh: 4.9%; a7 integrin act: 10.0%; ClpP mod: 4.1%; IL-2 act: 0.2; Pin1 inh: inconclusive

Results for O=C1C(=O)N(CCCc2ccccc2)c2ccccc21 ?
USP2a inh: 1.5%; a7 integrin act: -5.8%; PKM2 activator: inconclusive; ClpP mod: 0.5%; IL-2 act: -0.1; Pin1 inh: 1.6%

What do the screens show for `COC(=O)Nc1c(-c2ccccc2)nc2ccccn12`?
USP2a inh: 4.1%; a7 integrin act: -14.8%[7.66 µM]; PKM2 activator: inconclusive; ClpP mod: 7.94µM*; IL-2 act: 2.5; Pin1 inh: 1.6%; ClpP validation: 27.3µM*

Results for Cc1cccc(N2CCN(C(=O)c3cn(C4CCCCC4)c(=O)c4c3c3ccccc3n4C)CC2)c1C ?
ClpP mod: 8.91µM*; Pin1 inh: 33.3%; ClpP validation: -23.4%

What do the screens show for `COc1nc(-c2ccc(C)cc2)ccc1-c1noc(-c2cccnc2)n1`?
USP2a inh: 3.2%; a7 integrin act: 1.5%; PKM2 activator: -5.2%; ClpP mod: inconclusive; IL-2 act: -0.6; Pin1 inh: 4.1%; ClpP validation: 19.3µM*

How did COc1ccc2cc(C(=O)NCc3ccco3)c(=O)oc2c1 do in these assays?
USP2a inh: -1.1%; a7 integrin act: 24.7%; PKM2 activator: 5.2%; ClpP mod: 10µM*; IL-2 act: -1.1; Pin1 inh: inconclusive; ClpP validation: 21.7µM*

How did COc1cccc(NC(=O)c2cc3c(=O)n(C)c4ccccc4c3n2C)c1 do in these assays?
ClpP mod: 215.7%; Pin1 inh: -1.5%; ClpP validation: 21.7µM*

What do the screens show for `O=C(O)c1cc([N+](=O)[O-])ccc1NCc1cccnc1`?
USP2a inh: -1.1%; a7 integrin act: 1.1%; PKM2 activator: -10.8%; ClpP mod: -1.9%; IL-2 act: 1.3; Pin1 inh: 8.5%

How did O=C(Nc1ccc(F)cc1)N1CCN2C(=O)c3ccccc3C12c1ccccc1 (stereo unspecified) do in these assays?
USP2a inh: 2.9%; a7 integrin act: 18.0%; PKM2 activator: 12.4%; ClpP mod: 3.98µM*; IL-2 act: -3.3; Pin1 inh: 0.0%; ClpP validation: 0.8%

How did COc1ccc2c(=O)cc(C(=O)O)oc2c1 do in these assays?
USP2a inh: 1.3%; a7 integrin act: 13.4%; PKM2 activator: -23.6%; IL-2 act: 0.4; Pin1 inh: 6.9%

Results for CCOc1cc(-c2nc3ccccn3c2NCC2CCCO2)ccc1O (stereo unspecified) ?
USP2a inh: 1.3%; a7 integrin act: 0.0%; PKM2 activator: -3.9%; ClpP mod: inconclusive; IL-2 act: -1.0; Pin1 inh: -0.8%

What do the screens show for `CN1C(=O)/C(=C/c2cn(CC(=O)N3CCCCC3)c3ccccc23)NC1=S`?
USP2a inh: 2.0%; a7 integrin act: 21.8%; ClpP mod: 1.7%; IL-2 act: 22.9; Pin1 inh: inconclusive

What do the screens show for `Brc1ccc[n+](CCC2CCCCC2)c1`?
ClpP mod: 0.4%

What do the screens show for `CC(C)N1CCOC1c1ccccc1` (stereo unspecified)?
a7 integrin act: -23.1%; ClpP mod: 7.94µM*; IL-2 act: 2.7; Pin1 inh: -6.6%; ClpP validation: -1.2%

What do the screens show for `S=C(NCCSCc1ccc(Cl)cc1)Nc1ccccc1`?
USP2a inh: -2.5%; a7 integrin act: 8.1%; PKM2 activator: -7.6%; ClpP mod: -0.4%; IL-2 act: -3.3; Pin1 inh: -4.2%

Results for COc1cc2nc(N3CCCN(C)CC3)nc(N(C)C)c2cc1OC ?
ClpP mod: 4.8%

Results for O=Cc1cccc(C=O)c1 ?
ClpP mod: -0.8%

How did Nc1ncnc2oc(-c3ccoc3)c(-c3ccco3)c12 do in these assays?
ClpP mod: 4.4%

What do the screens show for `COc1ccc(S(=O)(=O)N2CCCN(S(=O)(=O)c3ccc(OC)c(C)c3)CC2)cc1C`?
USP2a inh: -9.0%; a7 integrin act: -30.8%; PKM2 activator: 0.7%; ClpP mod: 0.0%; IL-2 act: -2.2; Pin1 inh: 15.0%

Results for COc1cccc(COCCN2CCN(S(=O)(=O)c3ccccc3)CCC2=O)c1 ?
Pin1 inh: -1.4%

Results for COc1ccc2c(c1)c1ncn(CCc3ccccc3)c(=O)c1n2C ?
USP2a inh: 2.8%; a7 integrin act: 18.8%; PKM2 activator: 1.2%; ClpP mod: 4.47µM*; IL-2 act: -2.9; Pin1 inh: 4.2%; ClpP validation: 12.2µM*

How did COc1cc2ccccc2cc1C(=O)NCC(c1cccs1)N(C)C (stereo unspecified) do in these assays?
USP2a inh: -13.3%; a7 integrin act: -17.2%; PKM2 activator: 0.6%; ClpP mod: 3.16µM*; IL-2 act: -2.2; Pin1 inh: -1.8%; ClpP validation: inconclusive

Results for Cc1ccc(NS(=O)(=O)c2cccc(C(=O)N3CCCCC3)c2)cc1 ?
USP2a inh: 1.4%; a7 integrin act: -13.4%; ClpP mod: 76.8%; IL-2 act: -4.1; Pin1 inh: 0.5%; ClpP validation: -0.1%
